PubChem BioAssay
Results filed as inconclusive are left out. Active and inactive are the calls of the source.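 Rule for the calls, unless noted: active = viability at or below 27.92% in each of two runs, the all-compound median minus 4 SD; inconclusive = no clear call, values can overlap the other calls; inactive = the rest.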

Assay: growth suppression of beta-catenin knockout HCT116, pilot screen, human colon tumor cells (AID 823;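 active = cell viability at or below a set limit in both duplicate runs, the limit being the all-compound median minus 4 SD, cut at about 23% in these data, passing the limit was not always enough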;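 note: 0% = wells killed by 20 µM Hyamine and 100% = untreated DMSO cell wells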)
Settings: CellTiter-Glo, 60 h, at 10 µM, active compounds read low

Q: Which viability does the source give for `CC(C)n1c(CCCO)nc2ccccc21` here?
A: 95.7% (inactive)

Q: With `Cn1c(SCc2nc3ccccc3[nH]2)nnc1-c1cccnc1` as the molecule, how does the viability read?
A: 95.1% (inactive)

Q: For `O=C(NC1CCCCC1)C1CCN(S(=O)(=O)c2cccc3cccnc23)CC1`, which viability is on record?
A: 101% (inactive)

Q: Which viability does the source give for `Cc1cc(OCc2ccc(F)cc2)nc(-c2ccccc2O)n1` here?
A: 76.6% (inactive)

Q: With `CCC(=O)N=c1sc2cc(F)cc(F)c2n1C` as the molecule, how does the viability read?
A: 93.4% (inactive)

Q: Which viability does the source give for `CCOc1ccc(C2CC(=O)NC(SC)=C2C#N)cc1` (configuration not stated) here?
A: 104% (inactive)

Q: Which viability does the source give for `COc1cc(OC)cc(-c2cc3nc(C)c(CCC(=O)O)c(C)n3n2)c1` here?
A: 96.6% (inactive)

Q: With `COc1ccc(C2C=C(c3ccc(C)c(C)c3)Nc3ncnn32)c(OC)c1OC` (configuration not stated) as the molecule, how does the viability read?
A: 40.4% (inactive)

Q: With `CC(CCc1ccccc1)NC(=O)CSc1nnnn1C` (configuration not stated) as the molecule, how does the viability read?
A: 101% (inactive)

Q: For `CCN(CCNC(=O)C1CCN(c2nnc(-n3cccc3)s2)CC1)c1ccccc1`, which viability is on record?
A: 90.6% (inactive)

Q: Which viability does the source give for `O=C(c1cnn2ccccc12)N(Cc1ccco1)C1CCCC1` here?
A: 70% (inactive)

Q: With `CC(=O)Nc1nnc(C)s1` as the molecule, how does the viability read?
A: 103% (inactive)

Q: For `CCOCCCNC(=O)c1cccs1`, which viability is on record?
A: 91% (inactive)

Q: Which viability does the source give for `CCc1nnc(NC(=O)CSc2nnc(Cc3cccn3C)n2C)s1` here?
A: 100% (inactive)

Q: Which viability does the source give for `NC(=O)CSc1nnc(Cn2c(=O)sc3ccccc32)n1-c1ccccc1` here?
A: 98.5% (inactive)

Q: For `CCSc1nnc(NC(=O)C(C)C)s1`, which viability is on record?
A: 100% (inactive)

Q: Which viability does the source give for `Cc1ccc2oc3c(c(=O)c2c1)C(c1cccc(Cl)c1)N(CCCN1CCOCC1)C3=O` (configuration not stated) here?
A: 76.8% (inactive)

Q: With `O=S(=O)(NC1CCCCC1)c1cccc(-c2nnc(-c3ccccc3)o2)c1` as the molecule, how does the viability read?
A: 88.7% (inactive)

Q: With `COc1ccc(CN2CCNC(=O)C2CC(=O)O)cc1OC` (configuration not stated) as the molecule, how does the viability read?
A: 105% (inactive)

Q: For `COc1ccc2c(Cl)c(C(=O)NC3CCS(=O)(=O)C3)sc2c1` (configuration not stated), which viability is on record?
A: 93.3% (inactive)

Q: With `O=C(Cn1cc2c(n1)CCCCC2)NCc1ccccn1` as the molecule, how does the viability read?
A: 95.6% (inactive)

Q: For `Cn1cccc1Cc1nnc(SCC(=O)NC2CCCCC2)n1CCc1ccccc1`, which viability is on record?
A: 79.6% (inactive)

Q: For `CCc1ccc(C2CC(c3ccccc3)Nc3nc(N)nn32)cc1` (configuration not stated), which viability is on record?
A: 97.3% (inactive)

Assay: growth suppression of PTEN-deleted HCT116, pilot screen, cell-based, HCT116 clonal line, CellTiter-Glo (AID 824);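 note: 0% = 20 µM Hyamine control and 100% = vehicle cell control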
Settings: 60 h, at 10 µM, active compounds read low

Q: With `CC(=O)Nc1sc(C)c(C)c1CN1CCN(S(=O)(=O)c2ccccc2)CC1` as the molecule, how does the viability read?
A: 85% (inactive)

Q: With `CC(C)CC(=O)Nc1ccc(C(=O)COc2ccc(-c3nnco3)cc2)cc1` as the molecule, how does the viability read?
A: 87% (inactive)

Q: Which viability does the source give for `C=CCSC1=N/C(=C\c2ccc(C)o2)C(=O)S1` here?
A: 98.6% (inactive)

Q: With `Cc1ccc(-c2nn3c(C)nnc3s2)cc1NC(=O)c1ccco1` as the molecule, how does the viability read?
A: 103% (inactive)

Q: Which viability does the source give for `CCN(CC)P1(=O)OC(c2cc(OC)c(OC)c(OC)c2)=Nc2c1c(C)nn2-c1ccccc1` (configuration not stated) here?
A: 92.8% (inactive)

Q: For `CCc1ccc(NC(=O)c2ccc3c(c2)C(=O)N(Cc2ccco2)C3=O)cc1`, which viability is on record?
A: 89.6% (inactive)

Q: With `CSC1=NCCN1C(=O)c1ccc(Br)o1` as the molecule, how does the viability read?
A: 94.5% (inactive)

Q: With `COc1ccccc1NC(=O)C1C2C=CC3(CN(Cc4cccnc4)C(=O)C13)O2` (configuration not stated) as the molecule, how does the viability read?
A: 103% (inactive)

Q: With `Cn1c(Cn2c(=O)sc3ccccc32)nnc1SCC(=O)NCc1ccccc1Cl` as the molecule, how does the viability read?
A: 103% (inactive)

Q: Which viability does the source give for `CCN1C(=O)c2ccccc2S(=O)c2ccc(C(=O)N3CCCC3)cc21` (configuration not stated) here?
A: 88.9% (inactive)

Q: With `Cc1ccccc1CSc1nnc(Cn2c(=O)sc3ccccc32)n1C` as the molecule, how does the viability read?
A: 98.5% (inactive)

Q: Which viability does the source give for `O=C(NCc1ccccn1)C1CC(=O)N(C2CCCC2)C1` (configuration not stated) here?
A: 96.9% (inactive)

Q: Which viability does the source give for `COc1ccccc1NC(=O)C1=C(C)NC(=O)NC1c1cccc(OC)c1OC` (configuration not stated) here?
A: 94.8% (inactive)

Q: With `CCOC(=O)C1CCCN(C(=O)c2cn(CC)c3ccc(S(=O)(=O)N(C)C)cc3c2=O)C1` (configuration not stated) as the molecule, how does the viability read?
A: 102% (inactive)

Q: For `CCCOC(=O)CSC1=C(C#N)C(c2ccccc2Cl)CC(=O)N1` (configuration not stated), which viability is on record?
A: 75.5% (inactive)

Q: For `COc1ccc(S(=O)(=O)Cc2ccc(C(=O)N3CCCC3)o2)cc1`, which viability is on record?
A: 91% (inactive)

Q: Which viability does the source give for `CC(C)n1c(CCCO)nc2ccccc21` here?
A: 88.1% (inactive)

Q: Which viability does the source give for `Cn1c(SCc2nc3ccccc3[nH]2)nnc1-c1cccnc1` here?
A: 99.1% (inactive)

Q: With `O=C(NC1CCCCC1)C1CCN(S(=O)(=O)c2cccc3cccnc23)CC1` as the molecule, how does the viability read?
A: 102% (inactive)

Q: For `Cc1cc(OCc2ccc(F)cc2)nc(-c2ccccc2O)n1`, which viability is on record?
A: 70.3% (inactive)

Q: Which viability does the source give for `CCC(=O)N=c1sc2cc(F)cc(F)c2n1C` here?
A: 87.8% (inactive)

Q: Which viability does the source give for `CCOc1ccc(C2CC(=O)NC(SC)=C2C#N)cc1` (configuration not stated) here?
A: 94.9% (inactive)

Q: With `COc1cc(OC)cc(-c2cc3nc(C)c(CCC(=O)O)c(C)n3n2)c1` as the molecule, how does the viability read?
A: 96.6% (inactive)

Q: Which viability does the source give for `COc1ccc(C2C=C(c3ccc(C)c(C)c3)Nc3ncnn32)c(OC)c1OC` (configuration not stated) here?
A: 34.3% (inactive)

Q: With `CC(CCc1ccccc1)NC(=O)CSc1nnnn1C` (configuration not stated) as the molecule, how does the viability read?
A: 101% (inactive)

Q: With `CCN(CCNC(=O)C1CCN(c2nnc(-n3cccc3)s2)CC1)c1ccccc1` as the molecule, how does the viability read?
A: 92.7% (inactive)

Q: Which viability does the source give for `O=C(c1cnn2ccccc12)N(Cc1ccco1)C1CCCC1` here?
A: 69.8% (inactive)

Q: For `CC(=O)Nc1nnc(C)s1`, which viability is on record?
A: 93.3% (inactive)

Q: For `CCOCCCNC(=O)c1cccs1`, which viability is on record?
A: 94.4% (inactive)

Q: With `CCc1nnc(NC(=O)CSc2nnc(Cc3cccn3C)n2C)s1` as the molecule, how does the viability read?
A: 96% (inactive)

Q: With `NC(=O)CSc1nnc(Cn2c(=O)sc3ccccc32)n1-c1ccccc1` as the molecule, how does the viability read?
A: 96.8% (inactive)

Q: For `CCSc1nnc(NC(=O)C(C)C)s1`, which viability is on record?
A: 109% (inactive)

Q: For `Cc1ccc2oc3c(c(=O)c2c1)C(c1cccc(Cl)c1)N(CCCN1CCOCC1)C3=O` (configuration not stated), which viability is on record?
A: 79% (inactive)

Q: For `O=S(=O)(NC1CCCCC1)c1cccc(-c2nnc(-c3ccccc3)o2)c1`, which viability is on record?
A: 81.2% (inactive)

Q: For `COc1ccc(CN2CCNC(=O)C2CC(=O)O)cc1OC` (configuration not stated), which viability is on record?
A: 101% (inactive)

Q: Which viability does the source give for `COc1ccc2c(Cl)c(C(=O)NC3CCS(=O)(=O)C3)sc2c1` (configuration not stated) here?
A: 99.3% (inactive)

Q: With `O=C(Cn1cc2c(n1)CCCCC2)NCc1ccccn1` as the molecule, how does the viability read?
A: 90.8% (inactive)

Q: Which viability does the source give for `Cn1cccc1Cc1nnc(SCC(=O)NC2CCCCC2)n1CCc1ccccc1` here?
A: 81.5% (inactive)

Q: For `CCc1ccc(C2CC(c3ccccc3)Nc3nc(N)nn32)cc1` (configuration not stated), which viability is on record?
A: 100% (inactive)
